# Laboratory results: PubChem BioAssay (NCI)
# Where “and” joins values, the source holds several entries; their conditions need not be identical. Equal values may be shown once. About 83,000 compounds went through this panel and 20% of them were active in at least one assay; those are over-represented in the sample as a whole.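 Single-dose data. Exposure time 48 hours. Values below 10 considered active.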 Calls of active or inactive are those of the source.
# Tested on: UACC-62 melanoma
# Assay: NCI-60 one-dose screen, 48 h (100 = growth as untreated, 0 = no growth, -100 = all killed)
# Conditions: 10 µM unless noted
# Method: Growth inhibition of the UACC-62 human tumor cell line is measured as a screen for anti-cancer activity. Cells are grown in 96 well plates and exposed to the test compound for 48 hours. Compounds are tested at a single concentration, which is 10^-5 M for most compounds. The reported endpoint is percent growth (GI% or GIPRCNT), where numbers from 0 - 100% represent growth inhibition, and numbers from -100% - 0 represent cell death. For example, a value of 40 represents 60% growth inhibition. A value of 0 means no net growth occurred over the course of the experiment. A value of -40 indicates 40% of cells at the beginning of the experiment died by the end of the experiment. A value of -100 means all cells are dead at the end of the experiment.
# NCI-60 Human Tumor Cell Lines Screen was performed using the standard one-dose NCI protocol, which is described in more detail at https://dtp.cancer.gov/discovery_development/nci-60/default.htm.
# Compounds with GIPRCNT values below 10 were considered active. Activity score was based on GIPRCNT using the following formula: […]
# Score is 0 for GIPRCNT values of 100 or above, 50 for GIPRCNT values of 0, and 100 for GIPRCNT values of -100.
row,SMILES,growth
1,OC(c1ccccc1)(c1ccccc1)C1CCN(c2ccc3nnc(Cl)n3n2)CC1,54.5% (inactive)
2,CCc1ccccc1-c1nc(CN[C@@H]2C[C@@H]3C[C@H]([C@H]2C)C3(C)C)c(C)o1,-88.3% (active)
3,c1ccc(CSc2nnc(-c3ccc4nc(-c5ccccc5)[nH]c4c3)o2)cc1,5.19% (active)
4,Cc1ccc(C(=O)Nc2ccc(-n3ccnc3)c(C(F)(F)F)c2)cc1C#Cc1cnc2cccnn12,-15.1% (active)
5,COC(=O)c1c(C(=O)OC)c2c3ccccc3c3ccccc3n2c1C(=O)C(F)(F)F,63% (inactive)
6,COc1ccc(-c2cc(C(=O)N=Nc3c(O)[nH]c4ccc(Cl)cc34)c3ccccc3n2)cc1OC,89.8% (inactive)
7,COc1ccc(N=Nc2c(N)nn3c(N)c(C#N)c(-c4ccc(F)cc4)nc23)cc1,61.5% (inactive)
8,COc1cc(C2CC(c3ccc(S(=O)(=O)NCCNc4nc(N(C)C)nc(N5CCOCC5)n4)cc3)=Nc3c(N)nc(N)nc3N2)cc(OC)c1OC (stereo not given),93.7% (inactive)
9,COc1cc2cc(C(=O)N3C[C@@H](CCl)c4c3cc(OC(=O)N(CCC(=O)N3CCN(C)CC3)C3CCCCC3)c3ccccc43)[nH]c2c(OC)c1OC,-94.5% (active)
10,O=C1/C(=C/c2cccc3c2OCO3)Cc2c(F)cc(Br)cc21,91.8% (inactive)
11,CC[C@]12C=CCN3CC[C@]4(C(=C(C(=O)OC)C1)Nc1cc(OC)c([C@@H]5[C@H]6O[C@H]6[C@@]6(CC)CC(C(=O)OC)=C7Nc8cc(OC)ccc8[C@@]78CCN5[C@@H]68)cc14)[C@@H]32,42.9% (inactive)
12,COc1ccc2[nH]c(O)c(N=NC(=O)c3ccc4nc(-c5ccc(Cl)cc5)[nH]c4c3)c2c1,69.8% (inactive)
13,CN(C)c1nc(NCCNS(=O)(=O)c2ccc(C3=Nc4c(N)nc(N)nc4NC(c4ccc(Cl)cc4)C3)cc2)nc(N2CCOCC2)n1 (stereo not given),66.6% (inactive)
14,CC1=C(C(=O)Nc2ccccc2)C(c2cccc3ccccc23)n2c(nc3ccccc32)N1 (stereo not given),66.8% (inactive)
15,O=C1Nc2ccc(F)cc2/C1=C/C(=O)c1cc2ccccc2oc1=O,82.2% (inactive)
16,CN1C(=O)C(O)(CC(=O)c2cc3ccccc3oc2=O)c2ccccc21 (stereo not given),86.8% (inactive)
17,C/C(=N\Nc1ccc(S(N)(=O)=O)cc1)c1cnn(-c2cc(=O)[nH]c3ccc(Br)cc23)c1C,11.4% (inactive)
18,CC1=C(C(=O)Nc2ccccc2)C(c2cccc(Cl)c2Cl)n2c(nc3ccccc32)N1 (stereo not given),46.7% (inactive)
19,Cc1cc(C(NC(=O)C2CC3(CC(Nc4cccc5c4C(=O)N(C4CCC(=O)NC4=O)C5=O)C3)C2)c2ccc3c(c2)OC(F)(F)O3)c(O)c2ncccc12 (stereo not given),-41% (active)
20,Cn1cc(-c2cc(N)n3nc(-c4c[nH]c5ccccc45)cc3n2)c2cc(Br)ccc21,-69.4% (active)

row,SMILES,growth
1,CC[C@]12C=CCN3CC[C@@]4(c5ccc(OC)cc5N(C)[C@H]4[C@@](O)(C(=O)OC)[C@@H]1OC(=O)CCCC[P+](c1ccc(F)cc1)(c1ccc(F)cc1)c1ccc(F)cc1)[C@@H]32,-69.6% (active)
2,COc1cc(C2CC(c3ccc(F)cc3)=Nc3c(N)nc(N)nc3N2)ccc1Oc1nc(Nc2ccc(F)cc2)nc(N(C)C)n1 (stereo not given),73.4% (inactive)
3,CC1(C)CC(=O)C2=C(C1)OC(N)=C(c1nc3ccccc3[nH]1)C2c1ccc(Cl)cc1 (stereo not given),-22.9% (active) and 94.3% (inactive)
4,COc1ccc(N=Nc2c(N)nn3c(-c4ccc5c(c4)C=S=C5)ccnc23)cc1,38% (inactive)
5,COc1cc(CNC(=O)C[C@H](C)CCC=C(C)C)ccc1OCc1cn(-c2cccc(C(F)(F)F)c2)nn1,72.1% (inactive)
6,C=CCn1c(O)c(N=Nc2nc(-c3cc4ccccc4oc3=O)cs2)c2ccccc21,52.6% (inactive)
7,O=C(NNC(=S)NCCc1ccccc1)c1ccc(OCc2nc3ccc(Cl)cc3[nH]2)cc1,63.3% (inactive)
8,Cc1ccc(NC(=O)N/N=C/c2c[nH]c3ccccc23)c(C)c1,8.67% (active)
9,O=C(Nc1ccc(Br)cc1)Nc1ccc(-c2ccc3c(c2)NC(=O)/C3=C\c2ccc[nH]2)cc1,24.7% (inactive)
10,Nc1nn2c(-c3cc4cc(Br)ccc4oc3=O)ccnc2c1N=Nc1ccc(S(N)(=O)=O)cc1,83.7% (inactive)
11,Clc1ccc2c(NCCNC34CC5CC(CC(C5)C3)C4)ccnc2c1,-89.9% (active)
12,O=C(c1ccc(Cl)cc1)C1[C@H](c2ccccc2Cl)[C@@H](c2ccccc2)NC12C(=O)Nc1ccccc12 (stereo not given in full),-73.3% (active)
13,COc1sc(/C=N/NC(=O)c2[nH]c3ccc(Br)cc3c2-c2ccccc2)cc1Br,17% (inactive)
14,COc1cccc(NC(=O)c2ccc(NC(=O)CCl)s2)c1,-19.4% (active)
15,COc1ccc(C(=O)C[n+]2cccc3c4ccccc4ccc32)cc1,55.7% (inactive)
16,CN(C)CCCc1ccc(Nc2cnn(C)c(=O)c2Cl)cc1,98.9% (inactive)
17,Cc1ccc2nc(NC(=O)Nc3cccc(Cl)c3)sc2c1,91.2% (inactive)
18,COc1ccc2nc(NC(=O)c3ccc(N(C)C)cc3)sc2c1,69.9% (inactive)
19,CN1CCN(C(=O)Oc2cc3c(c4ccccc24)[C@H](CCl)CN3C(=O)c2cc3cc(OCCCN4CCC4)ccc3[nH]2)[C@H]2CSSC[C@H]21,-81.9% (active)
20,CN(C)c1nc(NCCNS(=O)(=O)c2ccc(C3=Nc4c(N)nc(N)nc4NC(c4ccc(C(F)(F)F)cc4)C3)cc2)nc(N2CCOCC2)n1 (stereo not given),51.5% (inactive)
